# Values joined by “and” are separate entries in the source; they are usually repeats but may differ in a detail not shown here. Equal entries are not always repeated. Inconclusive results are not listed. Unmarked numbers belong to inactive results. Active and inactive are the calls of the source. The call rests on the fitted dose curve; in most records, active means well fitted inhibition curve with a large enough effect in the repeat runs; inconclusive means weak or mixed curves; inactive means no such curve, though single readings can be large or run the other way.
# Target: Androgen receptor (Homo sapiens) (UniProt P10275)
# Sequence (P10275 whole entry, looked up): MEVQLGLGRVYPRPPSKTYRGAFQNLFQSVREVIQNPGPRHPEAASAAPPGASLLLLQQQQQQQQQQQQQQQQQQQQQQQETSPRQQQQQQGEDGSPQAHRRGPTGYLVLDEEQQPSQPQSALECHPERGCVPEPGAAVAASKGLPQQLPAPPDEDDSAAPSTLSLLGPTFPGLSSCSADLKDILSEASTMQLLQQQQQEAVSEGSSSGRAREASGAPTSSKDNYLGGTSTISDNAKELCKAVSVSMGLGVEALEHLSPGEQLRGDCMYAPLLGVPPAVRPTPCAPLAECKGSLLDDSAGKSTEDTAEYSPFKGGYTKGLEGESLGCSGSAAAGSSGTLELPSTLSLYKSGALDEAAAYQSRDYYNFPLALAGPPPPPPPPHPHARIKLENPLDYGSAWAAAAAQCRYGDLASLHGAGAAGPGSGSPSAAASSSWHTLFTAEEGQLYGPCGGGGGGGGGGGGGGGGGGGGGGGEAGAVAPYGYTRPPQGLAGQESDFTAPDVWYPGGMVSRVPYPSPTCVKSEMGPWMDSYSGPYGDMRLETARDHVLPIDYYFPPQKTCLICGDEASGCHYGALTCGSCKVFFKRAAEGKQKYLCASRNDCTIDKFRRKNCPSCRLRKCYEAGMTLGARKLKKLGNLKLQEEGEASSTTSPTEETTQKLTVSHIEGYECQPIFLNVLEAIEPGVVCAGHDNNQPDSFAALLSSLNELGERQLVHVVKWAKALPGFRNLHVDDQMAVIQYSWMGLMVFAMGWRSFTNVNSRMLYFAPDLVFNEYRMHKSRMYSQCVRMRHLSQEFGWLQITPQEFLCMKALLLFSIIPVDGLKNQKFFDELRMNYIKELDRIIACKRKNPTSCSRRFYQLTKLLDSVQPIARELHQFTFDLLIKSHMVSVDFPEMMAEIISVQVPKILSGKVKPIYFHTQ
# Assay: qHTS assay to identify small molecule antagonists of the androgen receptor (AR) signaling pathway using the MDA cell line in the presence of 0.5 nM R1881 (AID 1259243); further: nearly all actives have a fitted effect of over 50% in size
# Conditions: MDA-kb2 MMTV-luciferase, R1881 0.5 nM, 16 h; series mostly up to 92.4 µM; activity, negative = inhibition: at the top concentration
# Text: U.S. Tox21 Program National Center for Advancing Translational Sciences [NCATS] NIH Chemical Genomics Center [NCGC] U.S. Environmental Protection Agency [EPA] National Institutes of Environmental Health Sciences [NIEHS] National Toxicology Program [NTP] U.S. Food and Drug Administration [FDA] Tox21 Assay Overview: Androgen receptor (AR) is an important member of the nuclear receptor family. Its signaling plays a critical role in AR-dependent prostate cancer and other androgen related diseases. Considerable attention has been given in the past decades to develop methods to study and screen for the environmental chemicals that have the potential to interfere with metabolic homeostasis, reproduction, developmental and behavioral functions. Therefore AR binding assay for screening androgen antagonists can be used to identify potential endocrine disruptors. MDA-kb2 cells (from ATCC, deposited by Wilson et al.) were used to screen for AR inhibitors against Tox21 compound libraries. These cells are human breast carcinoma cells that were stably transfected with a luciferase reporter gene under control of the MMTV promoter that contains response elements for both androgen receptor (AR) and glucocorticoid receptor (GR). The current screening for identification of AR inhibitors against Tox21 libraries used lower concentration (0.5 nM) of R1881 as a stimulator.
# Tox21 Assay Protocol Summary: MDA-kb2 cells (cells cultured without CO2) were dispensed at 3,000 cells/well in 4 uL of culture medium into white wall/solid-bottom 1536-well plates (Corning Life Sciences, Corning, NY) using a Multidrop Combi (ThermoFisher Scientific, Waltham, MA) dispenser. After the assay plates were incubated at a 37C and 0% CO2 for 5 hr, 23 nL of compounds dissolved in DMSO, positive controls or DMSO only was transferred to the assay plate by a Pintool station (Kalypsys, San Diego, CA). The transfer of compounds was followed by the addition of 1 uL of 0.5 nM (final concentration) agonist (R1881)/culture medium using a Flying Reagent Dispenser (FRD, Aurora Discovery, San Diego, CA). The plates were incubated at 37C and 0% CO2 for 16 hr. For luciferase reporter gene assay, 4 uL of ONE-Glo reagent (Promega Corporation, Madison, WI) was added to each well using the FRD and after 30 min incubation at room temperature luminescence intensity was measured using ViewLux plate reader (PerkinElmer, Shelton, CT).
# On the % scale 0 is the no-effect control and ±100 the full control effect; potency means the concentration at half of the fitted maximal effect.
Structure (SMILES),Potency,"activity, negative = inhibition"
Cc1cc(C(C)(C)c2ccc(O)c(C)c2)ccc1O,4.62 µM (active),–
Cc1cc(C)c(C(=O)P(=O)(c2ccccc2)c2ccccc2)c(C)c1,54.5 µM (active),–
ClC(Cl)=C(c1ccc(Cl)cc1)c1ccccc1Cl,9.69 µM (active),–
Cc1ccc(N(SC(F)(Cl)Cl)S(=O)(=O)N(C)C)cc1,15.4 µM (active),–
O=S(=O)(C(Cl)(Cl)Cl)C(Cl)(Cl)Cl,17.2 µM (active),–
CCOC(=O)C(O)(c1ccc(Cl)cc1)c1ccc(Cl)cc1,13.8 µM (active) and 21.7 µM (active),–
O=C(c1ccccc1)C(Cl)Cl,4.33 µM (active),–
Oc1c(I)cc(I)cc1I,–,-16.9%
Nc1ccc([N+](=O)[O-])cc1,8.63 µM (active),–
OC(Cc1ccccc1Cl)(Cn1[nH]cnc1=S)C1(Cl)CC1 (configuration not stated),54.5 µM (active),–
CO/C=C(/C(=O)OC)c1ccccc1Oc1cc(Oc2ccccc2C#N)ncn1,5.81 µM (active),–
CCN(CC)C(=O)Cl,–,-0.429%

# — PubChem BioAssay (Tox21)
